This is part of a sample that, as a whole, favours compounds with a hit. Of some 83,000 tested, about 20% had one in any assay.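 Treatment: one concentration, 48 hours, 96-well format. Scoring: percent growth, with anything below 10 considered active.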 Values without a mark were called inactive.

The subject of this assay is UACC-257 melanoma. Nature of the assay: NCI-60 one-dose screen, 48 h (100 = growth as untreated, 0 = no growth, -100 = all killed). The settings on record: 10 µM unless noted.
For `O=C(/C=C1\C(=O)N(Cc2ccccc2)c2ccccc21)c1ccc(OCCN2CCCCC2)cc1`, the growth is 76.8%.
The value for `COc1ccc(CN2C(=O)/C(=C\C(=O)c3ccc(OCCN4CCCC4)cc3)c3ccccc32)cc1` was 105%; that for `C[C@@H](c1ccc2c(c1)[nH]c1ccc(Cl)cc12)c1nc2ccccc2[nH]1` was 106%.
As for `c1ccc(-c2cn3ccnc3c(-c3ccc4ncn(C5CCCCC5)c4c3)n2)cc1`, the growth was 94.8%.
For `C[C@@H](c1ccc2c(c1)[nH]c1ccc(Cl)cc12)c1nc2ccc(Cl)cc2[nH]1` the value was 98%; for `COc1cc(CNC(=O)CCCC/C=C/C(C)C)ccc1OCc1nnc(Nc2ccccc2F)o1`, 98.2%.
Turning to `Cc1c(CN(C)C)cc(C(C)C)cc1C(C)C`, the growth was 108%.
The value for `O=S(=O)(O)c1ccc2c(c1)Sc1cc(S(=O)(=O)O)ccc1O2` was 108%; that for `COc1ccc(Cn2cc3c(c2-c2ccccc2)CCc2cnoc2-3)cc1N` was 63.2%; that for `COc1ccc(/C=C(/C(=O)N2CCN(c3ccc(C)cc3)CC2)c2cc(OC)c(OC)c(OC)c2)cc1N` was 73.8%.
For `C=CCN(C)C` the value was 106%; for `CCNc1nnc(COc2ccc(CNC(=O)CCCC/C=C/C(C)C)cc2OC)o1`, 105%.
The value for `COc1ccc2oc(=O)cc(CN3C(=O)S/C(=C\c4ccc(Cl)cc4)C3=O)c2c1` was 103%.
As for `CC(C)OC(=O)Nn1cnc2ccccc21`, the growth was 109%.
On to `COc1ccc(Cn2cc3c(c2-c2ccc(OC)cc2)CCc2cnoc2-3)cc1`, for which the growth is 65.2%.
With `COc1cc(Cn2ccc3c2-c2oncc2CC3)cc(OC)c1`, the growth is 53.4%.
The value for `COc1cccc(Cn2cc3c(c2)-c2oncc2CC3)c1` was 73.1%.
Consider `COc1ccc(C2=C/C(=C\c3ccc(Cl)cc3)C(=O)NN2C(=S)NN)cc1`, for which the growth is 104%.
For `COc1ccc(Cn2cc3c(c2)-c2oncc2CC3)cc1OC` the value was 59.2%; for `COc1ccccc1Nc1nnc(COc2ccc(CNC(=O)CCCC/C=C/C(C)C)cc2OC)o1`, 96.7%; for `N=c1c2c(=O)n3c(nc2nc2sc4ccc(Cl)cc4n12)-c1ccccc1Sc1ccccc1-3`, 29.9%.
As to `CCCC(=O)NNc1[nH]c(-c2cc(OC)c(OC)c(OC)c2)cc1C(=O)OCC`, the growth is 106%.
For `COc1ccc(Cn2cc3c(c2-c2ccc(O)cc2)CCc2cnoc2-3)cc1` the value was 70.8%; for `COc1ccc(OC)c(Cn2cc3c(c2-c2ccccc2)CCc2cnoc2-3)c1`, 79.5%; for `CCCCCCCCCCCCCCCCCC1=NCCN1CS(=O)(=O)O`, 91.8%.

Values taken from PubChem BioAssay (NCI).
